Bioassay records: PubChem BioAssay, several laboratories
Rows were chosen to be rich in hits. Some 1.3% of all compounds tested hit in one or more screens of this group.
Gli-Sufu antag: Gli-Sufu pathway antagonists, primary screen, luciferase luminescence, Sufu-KO-LIGHT cells, uHTS. Sufu-KO-LIGHT fibroblasts, Gli luciferase reporter luminescence. inhibition, % at 5 µM. 0.74% of 340,000 active;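 active means inhibition above about 55%, limit read from the data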;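 further: 0% = DMSO-treated cells and 100% = wells with medium but no cells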
SRC2 inh: inhibition of GAL4-SRC2 driven luciferase reporter, primary screen, SRC2 inhibitor project, cell-based, luminescence; Nuclear receptor coactivator 2 (Homo sapiens), Q15596; HEK293 GAL4-SRC2 luciferase reporter; inhibition, % at 9 µM; 0.17% of 370,000 active;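 active means inhibition above the mean inhibition of all tested compounds plus 3 SD, set per campaign, cut at about 52% in these data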;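 further: 0% = DMSO treated cells and 100% = cells given Gossypol at 36 µM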
NCOA3 inh: SRC3 coactivator transcriptional activity inhibitors, primary screen, cell-based, luminescence; HEK293 GAL4-SRC3 luciferase reporter; inhibition, % at 3.6 µM; AID 588352, 2011; 0.17% of 360,000 active; Nuclear receptor coactivator 3 (Homo sapiens), Q9Y6Q9;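 active means inhibition above a per-campaign cutoff, the mean of all compounds plus 3 SD, cut at about 60% in these data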;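 further: 0% = DMSO-treated cells and 100% = gossypol-treated cells at 36 µM; higher means less SRC3-driven luciferase light from the GAL4 reporter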
Target sequence (Q9Y6Q9 whole entry, looked up, the tested form may be a part): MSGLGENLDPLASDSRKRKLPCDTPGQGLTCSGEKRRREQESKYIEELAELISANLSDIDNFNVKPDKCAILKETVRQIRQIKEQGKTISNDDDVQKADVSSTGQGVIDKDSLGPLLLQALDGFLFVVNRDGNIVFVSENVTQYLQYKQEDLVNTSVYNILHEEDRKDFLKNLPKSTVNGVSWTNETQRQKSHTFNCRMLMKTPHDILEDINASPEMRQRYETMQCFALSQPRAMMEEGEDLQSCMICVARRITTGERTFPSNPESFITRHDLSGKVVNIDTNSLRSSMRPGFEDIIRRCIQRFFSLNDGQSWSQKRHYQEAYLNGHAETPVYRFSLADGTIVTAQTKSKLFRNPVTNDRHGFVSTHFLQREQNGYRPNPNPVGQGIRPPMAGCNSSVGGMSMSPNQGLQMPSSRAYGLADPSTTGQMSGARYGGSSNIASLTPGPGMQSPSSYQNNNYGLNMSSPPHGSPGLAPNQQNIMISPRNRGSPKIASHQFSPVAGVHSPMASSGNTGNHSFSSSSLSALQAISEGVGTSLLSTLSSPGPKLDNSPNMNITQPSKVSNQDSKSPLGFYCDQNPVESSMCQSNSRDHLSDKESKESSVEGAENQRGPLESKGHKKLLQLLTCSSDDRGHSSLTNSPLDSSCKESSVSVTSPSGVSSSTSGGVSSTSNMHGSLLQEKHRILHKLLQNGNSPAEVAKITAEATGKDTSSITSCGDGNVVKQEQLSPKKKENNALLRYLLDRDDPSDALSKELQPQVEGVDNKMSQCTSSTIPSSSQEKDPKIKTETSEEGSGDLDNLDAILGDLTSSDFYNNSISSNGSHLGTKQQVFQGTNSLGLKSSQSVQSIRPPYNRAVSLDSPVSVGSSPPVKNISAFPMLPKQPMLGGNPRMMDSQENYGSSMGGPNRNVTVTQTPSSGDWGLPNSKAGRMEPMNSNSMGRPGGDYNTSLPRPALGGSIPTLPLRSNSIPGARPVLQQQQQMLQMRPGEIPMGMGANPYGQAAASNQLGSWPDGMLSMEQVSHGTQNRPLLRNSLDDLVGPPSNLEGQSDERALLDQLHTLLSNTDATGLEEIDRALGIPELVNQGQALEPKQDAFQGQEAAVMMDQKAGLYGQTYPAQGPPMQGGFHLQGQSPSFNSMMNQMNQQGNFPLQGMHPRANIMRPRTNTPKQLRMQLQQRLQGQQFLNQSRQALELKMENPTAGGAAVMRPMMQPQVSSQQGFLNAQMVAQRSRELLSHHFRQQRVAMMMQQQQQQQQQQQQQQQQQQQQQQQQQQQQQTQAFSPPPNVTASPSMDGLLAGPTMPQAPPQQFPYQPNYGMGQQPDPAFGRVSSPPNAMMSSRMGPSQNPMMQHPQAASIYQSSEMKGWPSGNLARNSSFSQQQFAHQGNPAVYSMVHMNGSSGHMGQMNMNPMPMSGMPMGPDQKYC
COUP-TFII inh: NR2F2 transcriptional activity inhibitors, primary screen, cell-based, luciferase reporter, HEK293T, luminescence | HEK293T NGFI-A luciferase reporter | inhibition, % at 8.6 µM | 0.7% of 370,000 active;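 active means inhibition above a per-plate cutoff, mean inhibition of test wells between control levels plus 3 SD, cut at about 38% in these data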;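 further: cells cotransfected with COUP-TFII expression vector driving the NGFI-A reporter; 0% = median of COUP-TF2 test wells and 100% = reporter-only cells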
NCOA1 inh: SRC1 coactivator transcriptional activity inhibitors, primary screen, cell-based, luminescence | HEK293 GAL4-SRC1 luciferase reporter | inhibition, % at 3.6 µM | AID 588354, 2011 | 0.12% of 360,000 active;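 active means inhibition above the campaign mean plus 3 SD, with each screening campaign given its own cutoff, cut at about 60% in these data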;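 further: 0% = DMSO treated cells and 100% = gossypol at 36 µM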
LRH-1 inv ag: LRH-1 (NR5A2) inverse agonists, primary screen, cell-based, luminescence, HEK293T, StAR-luciferase reporter; LRH-1 transfected, 24 h; inhibition, % at 3.6 µM; 0.13% of 360,000 active; AID 602396, 2012;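 active means inhibition above the mean inhibition of all tested compounds plus 3 SD, cut at about 73% in these data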;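 further: 0% = DMSO wells and 100% = reporter-only cells lacking LRH-1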
VP16 Luc counter: Gal4-VP16 luciferase reporter inhibitors, counter-screen for COUP-TFII antagonist project, cell-based, luminescence, HEK293; inhibition, % at 8.5 µM; AID 687007, 2013; 25% of 2,500 active; shares compounds with COUP-TFII inh; in the data active means inhibition above about 13%
COUP-TFII conf: NR2F2 transcriptional activity inhibitors, confirmation, cell-based, luciferase reporter, HEK293, triplicate | inhibition, % at 8.5 µM | HEK293 NGFI-A luciferase reporter, luminescence | 45% of 2,500 active | shares compounds with COUP-TFII inh;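 active means mean inhibition over three repeats above a set limit taken from the earlier primary screen, cut at about 38% in these data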;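 further: 100% = cells given the luciferase reporter alone without the COUP-TF2 vector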
* marks the source's active call; other numbers are inactive results.

`CN(C)S(=O)(=O)N1CCC(Oc2ccc(C(=O)NC3Cc4ccccc4C3)cc2)CC1` gave Gli-Sufu antag 8, SRC2 inh -4, NCOA3 inh -2, COUP-TFII inh 23, NCOA1 inh -5 and LRH-1 inv ag -11.
CCOC(=O)c1ccc(NC(=O)COc2ccc(S(=O)(=O)NC(C)CC)cc2)cc1 (stereo not drawn) was read as Gli-Sufu antag 6, SRC2 inh -1, NCOA3 inh -4, COUP-TFII inh 47*, NCOA1 inh 4, LRH-1 inv ag 15, VP16 Luc counter 0 and COUP-TFII conf 26.
CN(CC(=O)Nc1ccccc1Cl)C(=O)c1cccc(S(=O)(=O)N2CCN(Cc3ccccc3)CC2)c1 was read as Gli-Sufu antag 47, SRC2 inh 10, NCOA3 inh 24, COUP-TFII inh 48*, NCOA1 inh 4, LRH-1 inv ag 21, VP16 Luc counter 1 and COUP-TFII conf 35.
Screening CC1(Cc2cccc(F)c2)C(=O)Nc2ccc(-c3cccnc3)cc21 (stereo not drawn) returned SRC2 inh 52, NCOA3 inh 55, COUP-TFII inh 48*, NCOA1 inh 61, LRH-1 inv ag 17, VP16 Luc counter 9 and COUP-TFII conf 18.
`O=C(NC1CCCCN(Cc2cccc(Cl)c2)C1=O)c1cccs1` (stereo not drawn) gave SRC2 inh -1 and COUP-TFII inh -44.
`CCCCCc1ccc(OCCC[n+]2ccccc2)c(CCCCC)c1` gave Gli-Sufu antag 83*, SRC2 inh 5, NCOA3 inh 66*, COUP-TFII inh 57*, NCOA1 inh 34, LRH-1 inv ag 59, VP16 Luc counter 14* and COUP-TFII conf 34.
For Cc1cc[n+](Cc2ccc([N+](=O)[O-])cc2)cc1 the results were Gli-Sufu antag 0, SRC2 inh 1, NCOA3 inh -3, COUP-TFII inh -14, NCOA1 inh 10 and LRH-1 inv ag -11.
For O=[N+]([O-])c1ccc(Sc2cccc[n+]2[O-])c2nonc12 the results were Gli-Sufu antag 86*, SRC2 inh 93*, NCOA3 inh 84*, COUP-TFII inh 101*, NCOA1 inh 89*, LRH-1 inv ag 90*, VP16 Luc counter 96* and COUP-TFII conf 105*.
COCCN(C[C@@H]1[C@H](c2ccccc2)[C@H](CO)N1c1nc(C)c(C)s1)S(=O)(=O)c1ccccc1[N+](=O)[O-] was read as SRC2 inh -28 and COUP-TFII inh -10.
OC[C@@H]1CN(Cc2ccc(-c3ccccc3)cc2)C[C@H](n2cnc3c(Nc4ccccc4)ncnc32)O1 was read as SRC2 inh 32, NCOA3 inh 8, COUP-TFII inh 59*, NCOA1 inh 6, LRH-1 inv ag -15, VP16 Luc counter 1 and COUP-TFII conf 30.
`Cc1nc(N)nc(N)c1/C=C/C(C)(C)c1ccc(Cl)cc1` gave SRC2 inh 22, NCOA3 inh 49, COUP-TFII inh 47*, NCOA1 inh 70*, LRH-1 inv ag 45, VP16 Luc counter 28* and COUP-TFII conf 23.
Cc1cc(S(=O)(=O)NCCc2ccccc2)ccc1-n1cnnn1 was read as Gli-Sufu antag 20, SRC2 inh 6, NCOA3 inh 9, COUP-TFII inh -8, NCOA1 inh -7 and LRH-1 inv ag -5.
O=C(Cc1ccc(Cl)cc1)Nc1ccncc1 was read as Gli-Sufu antag 19, SRC2 inh 18, NCOA3 inh 21, COUP-TFII inh 40*, NCOA1 inh 6, LRH-1 inv ag 33, VP16 Luc counter -3 and COUP-TFII conf 8.
For COc1ccc(-n2c(SCC(=O)Nc3cc(C)c(NC(=O)c4ccccc4)cc3OC)nnc2-c2ccco2)cc1 the results were SRC2 inh 9 and COUP-TFII inh -2.
CCNC(=O)C1(C)CCCN(C(=O)c2ccc3sccc3c2)C1 (stereo not drawn) was read as SRC2 inh -10, NCOA3 inh 13, COUP-TFII inh -16, NCOA1 inh -10 and LRH-1 inv ag 0.
CC1(C)OC(C)(C)C(=N/O)/C1=N\N was read as SRC2 inh 15 and COUP-TFII inh -2.
CC(C)NC(=O)N1CCCN(c2nc3ccc(Cl)cc3s2)CC1 was read as Gli-Sufu antag -7, SRC2 inh -16, NCOA3 inh 9, COUP-TFII inh 41*, NCOA1 inh -6, LRH-1 inv ag 12, VP16 Luc counter -31 and COUP-TFII conf 5.
`c1ccc(CNc2ncnc3sccc23)cc1` gave Gli-Sufu antag 35, SRC2 inh 26, NCOA3 inh 24, COUP-TFII inh 36, NCOA1 inh 15 and LRH-1 inv ag 18.
`C=CCn1c(COc2cccc(C)c2C)nnc1SCC(=O)N1CCN(c2ccccc2)CC1` gave Gli-Sufu antag 28, SRC2 inh 0, NCOA3 inh 0, COUP-TFII inh 44*, NCOA1 inh 1, LRH-1 inv ag 10, VP16 Luc counter 11 and COUP-TFII conf 38*.
O=C(CN(C(=O)CCC(=O)Nc1nccs1)c1cccc(F)c1)NCC1CCCO1 (stereo not drawn) was read as Gli-Sufu antag 7, SRC2 inh 11, NCOA3 inh 1, COUP-TFII inh -1, NCOA1 inh -11 and LRH-1 inv ag 1.
Screening CCCCCCCCN1CCS(=O)(=O)N(Cc2ccc(C(F)(F)F)cc2)C(C(=O)OC)C1 (stereo not drawn) returned SRC2 inh 19 and COUP-TFII inh 7.
Screening COc1cc(/C=C2\COC/C(=C\c3cc(OC)c(OC)c(OC)c3)C2=O)cc(OC)c1OC returned Gli-Sufu antag 55*, SRC2 inh 75*, NCOA3 inh 3, COUP-TFII inh 60*, NCOA1 inh -187, LRH-1 inv ag -12, VP16 Luc counter 92* and COUP-TFII conf 103*.
`CC(=O)CC[C@H]1CC[C@]2(CCCN(C(=O)C3CCCCC3)C2)O1` gave SRC2 inh -21 and COUP-TFII inh -15.
Nc1ccc(-c2nc3ccc(C(=O)O)cc3s2)cc1 was read as Gli-Sufu antag -36, SRC2 inh 34, NCOA3 inh 33, COUP-TFII inh 42*, NCOA1 inh 9, LRH-1 inv ag -7, VP16 Luc counter -96 and COUP-TFII conf -24.
